{"source": "PubChem BioAssay AID1159506", "about": "(National Center for Advancing Translational Sciences (NCATS), 2015)", "note": "The full ranking holds about 59,000 sequences; the median of the read-out is about -0.00055, and the lowest 2% start at about -2. This is one part of a sample in which the lowest values are shown more often than they occur."}
{"test": "Identification of proteins required for the processing of the EWS-FLI1 nascent transcript;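 further: robust z of luciferase light less the median z of siRNAs with the same seed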", "details": "TC32 Ewing sarcoma NR0B1-luc vs CMV-luc (EWS-FLI1 target promoter against control promoter), 48 h; screened at 20 nM (by protocol)", "summary_of_the_method": "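Three siRNAs per gene, each in a separate well at 20 nM, were transfected into TC32 cells bearing either reporter construct. Luminescence was measured two days on, and per-gene comparison relied on seed-corrected Z values.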"}
{"sequence": "AUAGGUACUACAUAUGAGC against DSC2", "seed-corrected z-score": -0.323}
{"sequence": "UACAUGAAAAGCAAGGCUG against OR6B3", "seed-corrected z-score": 0.504}
{"sequence": "UUUCCUUCUGCUCUCGUGC against RCAN3", "seed-corrected z-score": 0.855}
{"sequence": "CAAGUUUUUAUUAUCCUGC against EPHA10", "seed-corrected z-score": -0.0524}
{"sequence": "UUCCUUGGAGCUGGGAUCU against PSORS1C1", "seed-corrected z-score": -1.32}
{"sequence": "AAAAGUAUUACAAAAAGUG against MYOD1", "seed-corrected z-score": -0.532}
{"sequence": "UAUCUAAUUUUGGAAUCUC against VRK1", "seed-corrected z-score": -0.281}
{"sequence": "UCCGCAUGAACUCGUAGCU against PLEKHJ1", "seed-corrected z-score": 0.0613}
{"sequence": "ACAGUGGUGAGUUAUCUCA against CDC42", "seed-corrected z-score": -2.8}
{"sequence": "UGAGAGUUGAGCCUUAUCA against OR8B8", "seed-corrected z-score": -2.36}
{"sequence": "UCCAUUGCAAUUGUGCCCA against MAGEA4", "seed-corrected z-score": -0.0267}
{"sequence": "UAUAUGAUUAACAAAACGG against XKR3", "seed-corrected z-score": 0.439}
{"sequence": "AAUCGUACACUCUCCGUAG against CHST2", "seed-corrected z-score": -1.01}
{"sequence": "UUUUGUGCCUGUGCCCUUG against SBK1", "seed-corrected z-score": -0.47}
{"sequence": "UUCAAGUUUGUUCUCAGAC against GOLGA6L7P", "seed-corrected z-score": -0.298}
{"sequence": "UCAUUUUCCUCAUAGGUGC against LAMB2", "seed-corrected z-score": -0.564}
{"sequence": "AGAUUGUUAAGCAGCGUGU against C7orf43", "seed-corrected z-score": 0.291}
{"sequence": "UAUAGGCACGCUGCUAUUC against DIRC2", "seed-corrected z-score": -2.73}
{"sequence": "AGAUGAAAAAGUAAGGCCG against TRIM58", "seed-corrected z-score": -0.628}
{"sequence": "AGCUUGAGAAUUUACUUGG against HIST1H2BL", "seed-corrected z-score": -2.21}
{"sequence": "UUGAAGACCAGGUAUUCCC against AGBL4", "seed-corrected z-score": -0.596}
{"sequence": "UUAGCUGCAACUGGAAGGU against TEX13B", "seed-corrected z-score": -3.82}
{"sequence": "AUAGGGAACAGGAUAGCCC against C1orf74", "seed-corrected z-score": 1.41}
{"sequence": "UAGAUCUUUCCUCUGGUGG against FAM132B", "seed-corrected z-score": -0.705}
{"sequence": "UGAACCGAGACUGUGGCAC against SERF1B", "seed-corrected z-score": -0.313}
{"sequence": "UCCUUCUUGAGCAGGUUCU against SOX14", "seed-corrected z-score": -0.364}
{"sequence": "AUUGUUGUCCAUAAUAGGC against IKZF2", "seed-corrected z-score": -0.0322}
{"sequence": "UGACUAUUAAGAUAUGAAG against ZNF121", "seed-corrected z-score": -2.14}
{"sequence": "UUCUUUACAACUAUCCGAG against FBXO5", "seed-corrected z-score": 2.48}
{"sequence": "UUGCCUAUCAGUAGCAGUU against RAB3D", "seed-corrected z-score": -2.07}
{"sequence": "UGAUUGGAAAGCUUGUUCU against ME3", "seed-corrected z-score": 0.0737}
{"sequence": "UCGCUGAUGAGGAUCUUCC against KCNA10", "seed-corrected z-score": -0.144}
{"sequence": "UAUACAAUGAGGCAGCUGA against ISCA1P1", "seed-corrected z-score": 0.235}
{"sequence": "UCUGGUGGGACUGGUGUUG against ZNF574", "seed-corrected z-score": -3.85}
{"sequence": "UUUCUGAUCAUCUUGGUCC against SAFB", "seed-corrected z-score": -0.16}
{"sequence": "UUCUGGAUCCCAAAUAGUG against ARHGAP19", "seed-corrected z-score": 0.0206}
{"sequence": "UACUGGUCUAGGAGGUAUG against ERRFI1", "seed-corrected z-score": -0.314}
{"sequence": "AAAAUGAGAACGUAAAGUC against VN1R5", "seed-corrected z-score": -0.139}
{"sequence": "UCUGGAAUUUGGGUUGAUG against C1orf105", "seed-corrected z-score": -0.114}
{"sequence": "UAUAAAUCAACGGAUUCAG against OR5I1", "seed-corrected z-score": 0.416}
{"sequence": "AAUGGUUUCACCGGCAGCG against IFRD2", "seed-corrected z-score": -2.09}
{"sequence": "AACGAUUUUAUCCAAAAUG against FBXO25", "seed-corrected z-score": 0.881}
{"sequence": "AAUAGCUGCAUAACUGUCU against CLTA", "seed-corrected z-score": -3.36}
{"sequence": "UUCUUAUUGAGUUUCAGCC against MSN", "seed-corrected z-score": 0.564}
{"sequence": "AAAUCUUGAUCUGUGACUC against EN2", "seed-corrected z-score": 0.225}
{"sequence": "ACUUGGAAAUCUCUUUUCG against FAM117A", "seed-corrected z-score": 0.27}
{"sequence": "AUUGAGUAUCACGUCAUCC against TTLL4", "seed-corrected z-score": -2.43}
{"sequence": "UUCAUACUCAGGCAUAUCC against SEC23A", "seed-corrected z-score": -0.651}
{"sequence": "UCAAGGACCAGGCCGUUUU against ALG1L3P", "seed-corrected z-score": 1.09}
{"sequence": "AAGGCAUCCAAGAAGCUCC against KCNK6", "seed-corrected z-score": 0.0975}
{"sequence": "UGAAGAUCCAGCAAGUAUC against 6-Mar", "seed-corrected z-score": 0.65}
{"sequence": "UGAGGGUUUAGCAUCAAGC against PCGF1", "seed-corrected z-score": -1.47}
{"sequence": "UCGAUAGUCAUCAAAGAUC against VWC2L", "seed-corrected z-score": -2.99}
{"sequence": "UCCUGGAGCACAUCAGUGC against ASPRV1", "seed-corrected z-score": 0.0418}
{"sequence": "UCUCCGAUGAGAGCUUUGG against GNS", "seed-corrected z-score": -0.354}
{"sequence": "UGCUCCAUCACAAAGGCGG against FN3K", "seed-corrected z-score": 1.15}
{"sequence": "UCCGUGAGAACUCAUAAGG against TG", "seed-corrected z-score": -0.13}
{"sequence": "UGUCUAAUAAGGCCUGAGC against ZFP3", "seed-corrected z-score": -0.177}
{"sequence": "UUCAAUGAUAAUAAGGUUG against SF3B3", "seed-corrected z-score": -3.05}
{"sequence": "UCAUAGUUGAGCAAGGUGG against AOC3", "seed-corrected z-score": -0.116}
{"sequence": "UUCGUGACUGUCAUCAUCC against CARD11", "seed-corrected z-score": 0.437}
{"sequence": "AUUGGAGCAAGACUUUUAG against BDKRB1", "seed-corrected z-score": -0.291}
{"sequence": "UGAACAUACAUCUUGAAUC against SRP19", "seed-corrected z-score": 0.739}
{"sequence": "UCCACUAUUACAACAGCCC against SFPQ", "seed-corrected z-score": -2.65}
{"sequence": "UCAUUGAUUAGGUGGAUGC against RRP9", "seed-corrected z-score": -0.724}
{"sequence": "UGCGUGUCUUCUUUAACCU against FAM174B", "seed-corrected z-score": -0.0387}
